According to article PMC6919601, “Identification of Plasmodium dipeptidyl aminopeptidase allosteric inhibitors by high throughput screening” (PLoS ONE, 2019):
Out of some 110,000 compounds screened, about 230 (0.21%) showed an effect of 50% or more. The sample holds strong results, similar compounds and a random draw of the others, so the mix is not that of the screen.

target: DPAP1 (Plasmodium falciparum, UniProt Q8IIJ9); experiment: primary screen, percent inhibition; read by cleavage of a fluorogenic dipeptide substrate; higher = more effect of the substance; parameters: species or system P. falciparum D10 trophozoite lysates; single well
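Also: 30 min substrate incubation versus DMSO and 10 µM JCP410 controls.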

DPAP1, sequence (Q8IIJ9 whole entry, looked up): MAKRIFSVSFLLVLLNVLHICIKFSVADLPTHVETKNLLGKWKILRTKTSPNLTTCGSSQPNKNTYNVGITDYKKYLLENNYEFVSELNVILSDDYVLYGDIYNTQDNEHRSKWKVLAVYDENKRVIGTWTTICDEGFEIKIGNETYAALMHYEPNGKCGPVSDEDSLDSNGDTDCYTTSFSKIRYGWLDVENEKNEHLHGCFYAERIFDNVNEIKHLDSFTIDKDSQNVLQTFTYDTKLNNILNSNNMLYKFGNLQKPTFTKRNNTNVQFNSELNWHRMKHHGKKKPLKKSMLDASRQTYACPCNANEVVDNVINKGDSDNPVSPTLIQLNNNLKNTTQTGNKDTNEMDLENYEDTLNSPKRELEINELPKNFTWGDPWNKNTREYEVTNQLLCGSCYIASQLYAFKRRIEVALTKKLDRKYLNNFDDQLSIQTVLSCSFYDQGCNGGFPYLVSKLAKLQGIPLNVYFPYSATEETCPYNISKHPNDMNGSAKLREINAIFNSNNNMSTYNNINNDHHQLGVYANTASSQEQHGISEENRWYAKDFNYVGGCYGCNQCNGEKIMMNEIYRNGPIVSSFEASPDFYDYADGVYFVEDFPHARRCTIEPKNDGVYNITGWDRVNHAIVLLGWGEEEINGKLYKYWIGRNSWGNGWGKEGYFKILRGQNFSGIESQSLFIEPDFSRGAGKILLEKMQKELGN

SMILES | % Inhibition @ 10 uM
CCOC(=O)c1cc(C)n(CC2CCC(C(=O)Nc3cccc(C)n3)CC2)c1C (centres unmarked) | -0.943%
Cc1cccc(-c2[nH]c3c(C#N)cnn3c2NCCC(C)C)c1 | 3.84%
COc1cc(C2CC(=O)N3CN(Cc4ccco4)CSC3=C2C#N)ccc1O (centres unmarked) | 17.5%
O=C1NC(=O)/C(=C\c2ccc(-c3ccc(Cl)cc3)o2)S1 | 6.08%
COc1ccc(C(=O)NCc2nnc(SCC(=O)Nc3nnc(C)s3)o2)cc1 | 84%
COc1ccccc1-n1c(CNC(=O)c2cccc(C)c2)nnc1SCC(=O)Nc1nccs1 | 2.12%
COc1ccccc1NC(=O)c1cnc(Nc2nc3ccccc3o2)nc1C | -4.12%
COc1cc(CN(C(=S)NCC(=O)NC2CCCC2)C2CCCC2)cc(OC)c1OC | 1.27%
N#Cc1ccc(-c2cccnc2)nc1SCc1ccccc1 | 61.4%
N#CC1=C(N)Oc2[nH]nc(-c3ccncc3)c2C1c1ccncc1 (centres unmarked) | 3.92%
COc1cccc(-c2[nH]c3c(C#N)cnn3c2NCCC(C)C)c1 | 76.4%
N#Cc1c(-c2cccs2)cc(-c2ccccc2)nc1S | 20.6%
Nc1c(C(=O)Nc2ccccn2)sc2nc(-c3cccs3)cc(C(F)(F)F)c12 | -5.07%
COc1ccc(C(=O)CCNCCC(=O)O)cc1 | 30.1%
c1ccc2nc3c(nc2c1)[nH]c1ccccc13 | -1.8%
COc1cc(-c2nnc3sc(-c4ccc(C)c(C)c4)nn23)cc(OC)c1OC | 29.8%
CN(Cc1cnn(-c2ccccc2)c1)S(=O)(=O)c1ccc(-c2cc(C(F)(F)F)no2)s1 | 1.05%
Cc1ccc(N2C(=O)C3C4c5ccccc5C(C(C)O)(c5ccccc54)C3C2=O)cc1 (centres unmarked) | 53.4%
N#Cc1c(C(F)(F)F)cc(-c2cccs2)nc1SCC(=O)Nc1ccccn1 | 2.44%
Oc1c2nc(S)nc-2cnn1-c1ccccc1 | 87.4%
CCOc1ccc(C(=O)CCN(C)CC(=O)O)cc1 | 89.9%
CN1CCc2c(c(S)sc(=N)c2C#N)C1 | 5.59%
CCOc1ccc(-c2cc(NC(=O)c3noc4c3COc3ccccc3-4)on2)cc1OCC | -1.72%
CC(C)OCCCNC(=O)c1nn(C)c2c1COc1ccccc1-2 | -1.72%
CCC1CCCCN1CCCNC(=O)c1cc2cc3cc(OC)ccc3nc2s1 (centres unmarked) | 1.22%

SMILES | % Inhibition @ 10 uM
CCOc1ccc(OCC)c(C2C(C#N)=C(N)SC(N)=C2C#N)c1 | 23.2%
Cn1cccc1/C=C1/CCC(C2CCCC2)C1=O (centres unmarked) | -5.51%
O=c1c2c3c(sc2[nH]c(=S)n1-c1ccc(Cl)cc1)CCC3 | 62.5%
Cc1ccc2c(c1)-c1onc(C(=O)NCc3ccccc3Cl)c1CO2 | 0.589%
O=C(O)CN1C(=O)c2cc(Cl)c(Cl)cc2C1=O | 3.67%
CCn1c(S)nc2c(=O)oc3ccccc3c21 | 14%
COc1ccc2cc3cc(C(=O)N4CCN(Cc5ccccc5)CC4)sc3nc2c1 | 4.61%
COc1ccc(CN(Cc2ccccc2)S(=O)(=O)c2ccc(-n3cnnn3)c(C)c2)cc1 | 2.08%
COc1cc(-c2cc(NC(=O)c3noc4c3COc3ccccc3-4)on2)cc(OC)c1OC | 4.86%
CCCNC(=O)c1cc2ncc(Br)cn2n1 | 1.04%
Cc1ccsc1C1C(C#N)=C(N)SC(N)=C1C#N | 27.5%
CC1C(C#N)=C(N)SC(N)=C1C#N | 67.5%
C=CCN1C(=O)C(CC(=O)NCC)S/C1=N\c1cccc2ccccc12 (centres unmarked) | 0.512%
CCOC(=O)/C=C(\C)N1N=C2c3ccc(OC)cc3CCC2C1c1cccc(F)c1 (centres unmarked) | 73.1%
CCSC1=NSC2=NC(=O)/C(=C\c3c(C)[nH]c4ccccc34)C(=N)N12 | 4.79%
Cc1nc(SCC(N)=O)c(C#N)c(C)c1C | -0.239%
Fc1ccccc1CSCc1nc2ccccc2[nH]1 | -4.6%
CCCOc1ccc(C2C3=C(O)CC(C)(C)CC3=NC(C)=C2C(=O)Nc2ccccc2OC)cc1 (centres unmarked) | -0.864%
COc1ccc(NC(=O)C2=C(C)NC(=O)NC2c2ccc(C)cc2)cc1 (centres unmarked) | -2.18%
CCn1c(C(=O)N2CCC(C(=O)NCCN(CC(C)C)CC(C)C)CC2)cc2sccc21 | -5.19%
O=C(c1ccco1)N1CCN(c2nc3ccccc3n3nnnc23)CC1 | 2.76%
O=C(Nc1cccnc1)c1cc2n(n1)C(C(F)(F)F)CC(c1ccc(Br)cc1)N2 (centres unmarked) | 2.99%
COC(=O)c1ccc(Oc2nc(C)cc(N)n2)cc1 | -2.87%
CCc1nn(CCCC(=O)NC2CCCCC2C)c(=O)c2cc3occc3n12 (centres unmarked) | -0.281%
CC(C)Oc1ccccc1/C=C1\SC(=N)N(c2nccs2)C1=O | 50.1%
